High-throughput results (PubChem BioAssay)
An excerpt weighted towards active compounds, which were near 3.4% of everything screened.
PLC-beta3 inh: PLC-beta3 (human) inhibition, primary screen; Purified PLC-beta3, fluorogenic substrate, fluorescence; inhibition, % at 12.2 µM; 370,000 compounds, 0.18% hits; AID 720704; in the data active means inhibition above about 11%;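 further: 0% = median of compound wells on plate and 100% = full blocker control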
ADAM10 inh: inhibitors of human ADAM10; O14672; recombinant ADAM10, EDANS/DABCYL FRET peptide cleavage, 3 h; inhibition, % at 7 µM; 370,000 compounds, 0.62% hits;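 active means inhibition above a per-campaign cutoff equal to the mean of compounds falling between control-based bounds plus 3 SD, cut at about 20% in these data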;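 further: 0% = DMSO wells while the 100% control is not disclosed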
ADAM17 inh: ADAM17 inhibition, QFRET primary screen. P78536. recombinant ADAM17, EDANS/DABCYL FRET peptide cleavage. inhibition, % at 6.95 µM. 370,000 compounds, 0.83% hits;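 active means inhibition above the mean of compounds lying between control limits plus 3 SD, set per campaign, cut at about 8.5% in these data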;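 further: 0% = DMSO-only wells as the low control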
KLK7 zymogen act: activators of human kallikrein-7 zymogen | purified proKLK7, EDANS-DABCYL substrate fluorescence; 100% is mature enzyme control, 0% vehicle | activation, % at 7 µM | 370,000 compounds, 0.9% hits | AID 652039;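 active means activation above the mean of all tested compounds plus 3 SD, computed per campaign excluding outliers beyond control limits, cut at about 13% in these data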
HGIII-sPLA2 inh: Blocks human group III sPLA2 activity | AID 743126 | inhibition, % at 12.2 µM | Q9NZ20 | QFRET BODIPY PC-A2 liposome hydrolysis, fluorescence | 370,000 compounds, 0.56% hits;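 active means inhibition above mean plus 3 SD of compounds lying within the high and low control bounds, cut at about 19% in these data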;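 further: 0% = median of test compound wells and 100% = no enzyme DMSO wells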
Target sequence (Q9NZ20 whole entry, looked up): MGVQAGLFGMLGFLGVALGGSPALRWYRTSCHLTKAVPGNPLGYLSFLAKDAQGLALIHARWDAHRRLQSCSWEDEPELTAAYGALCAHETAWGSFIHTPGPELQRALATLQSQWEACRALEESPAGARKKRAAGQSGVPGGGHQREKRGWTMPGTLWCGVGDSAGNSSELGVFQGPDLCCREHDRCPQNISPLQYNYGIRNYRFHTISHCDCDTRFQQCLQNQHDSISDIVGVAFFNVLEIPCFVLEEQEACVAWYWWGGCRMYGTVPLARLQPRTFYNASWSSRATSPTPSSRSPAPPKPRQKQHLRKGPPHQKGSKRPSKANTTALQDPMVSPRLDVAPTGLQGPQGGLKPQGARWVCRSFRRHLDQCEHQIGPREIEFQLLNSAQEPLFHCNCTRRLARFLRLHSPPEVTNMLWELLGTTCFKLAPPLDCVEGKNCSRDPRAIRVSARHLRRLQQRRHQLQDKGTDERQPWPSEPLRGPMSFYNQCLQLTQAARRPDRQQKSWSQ
PLCg1 inh: PLC-gamma1 (human) inhibition, primary screen; P19174; purified PLC-gamma1, fluorogenic substrate, fluorescence; inhibition, % at 12.2 µM; 370,000 compounds, 0.84% hits; AID 720700; in the data active means inhibition above about 9.5%
sPLA2 confirm: human GIII-sPLA2 inhibition, confirmation; recombinant hGIII-sPLA2, BODIPY PC-A2 QFRET fluorescence; shares compounds with HGIII-sPLA2 inh; AID 743280; 2,000 compounds, 34% hits; inhibition, % at 12.2 µM;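 active means mean inhibition across triplicates above the hit cutoff set in the earlier primary screen, cut at about 19% in these data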;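 further: 0% = enzyme with DMSO and 100% = DMSO wells lacking enzyme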
535nm interf: optically interferes with 535nm fluorescence in sPLA2 counter-screen; shares compounds with HGIII-sPLA2 inh; BODIPY FL product fluorescence interference, QFRET; inhibition, % at 12.2 µM; 2,000 compounds, 8.5% hits;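 active means average inhibition above the solvent-only control mean plus 3 SD, cut at about 6% in these data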;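 further: 0% = DMSO with substrate plus product and 100% = DMSO with substrate alone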
BODIPY interf DR: counter-screen for HGIII-sPLA2 inhibitors: 535nm fluorescence interference, dose response | BODIPY FL product fluorescence interference, cell-free | IC50, µM | shares compounds with HGIII-sPLA2 inh | AID 743455 | 240 tested, under 10 active;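 active means IC50 at or below 10 µM; inactive means IC50 above 10 µM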
An asterisk follows results filed as active; i = inactive; . = no result given.

SMILES	PLC-beta3 inh	ADAM10 inh	ADAM17 inh	KLK7 zymogen act	HGIII-sPLA2 inh	PLCg1 inh	sPLA2 confirm	535nm interf	others
Cc1ccc(C)c(NC(=O)COC(=O)CCCN=C2NS(=O)(=O)c3ccccc32)c1	2	-7	0	0	1	6	.	.
COc1ccc(NC(=O)c2cc(-c3cc(C)ccc3O)n[nH]2)cc1Cl	7	17	-1	0	20*	5	-3	-1
OCCNC(=S)NCCc1ccccc1	-2	-4	0	0	20*	1	4	-1
c1cnn2c(-c3ccc4c(c3)CCO4)cnc2c1	-394	-31	-12	4	8	-316	.	.
CCN(CC)c1ccc(/C=N/NC(=S)NC)c(O)c1	-57	-165	-50	-8	21*	-55	37*	2	BODIPY interf DR=>122
Cc1ccc(NC(=O)O/N=C/c2ccc(Br)cc2)cc1	-4	0	-1	0	-2	-2	.	.
C[n+]1cc2c3c(ccc2c2ccc4cc5c(cc4c21)OCO5)OCO3	-49	-145	-47	-1	48*	-37	46*	-3	BODIPY interf DR=>122
O=S1(=O)c2ccc(N3CCC[C@@H]3CO)cc2OCCCN1C1CC1	-23	-12	-5	0	-2	-5	.	.
COc1ccc(NC(=O)c2cc(-c3ccccc3Cl)on2)cc1	-12	1	-4	-2	-2	-7	.	.
N#CCC[C@H]1CC[C@]2(CCCN(S(=O)(=O)c3ccccc3)C2)O1	-1	-20	-3	0	20*	4	1	-6
CCCC1CCC2(CC1)CCC2OC(=O)Nc1ccc(C)cc1 (configuration not stated)	-3	1	0	.	-10	-2	.	.
CCCCCC[C@H](CN(CCCC)S(C)(=O)=O)c1ccccc1	3	3	0	0	-4	0	.	.
CCOC(=O)N[C@@H](Cc1cccnc1)C(=O)N1CCC[C@H]1C(=O)NC1CCCC1	1	-12	-8	0	10	4	.	.
CCCC[C@@H](CNC)NC[C@H](NCCCCC1CCCCC1)C(C)C	1	8	-4	0	29*	6	-5	-28
COc1ccc(O)c(/C=N/NC(=S)Nc2cccc(S(=O)(=O)N(C)C)c2)c1	i	-130	-46	3	24*	i	11	12*
CNC(=S)NNC(=O)c1oc2nc(-c3ccccc3)cc(C)c2c1N	i	-35	-22	-120	25*	-430	18	-2
Cc1ccc(C)c(NC(=S)N/N=C/C(C)c2ccccc2)c1 (configuration not stated)	-8	-7	2	0	22*	3	14	0
CCOc1ccccc1NC(=S)Nc1ncccc1C	0	2	1	0	23*	1	8	-3
COC(=O)c1cc(-c2cccc(C(C)C)c2)c(=O)n2c1CCC2	-16	-16	-5	1	2	-11	.	.
Cc1ccc(OC(=O)CCS(=O)(=O)c2ccc(C)cc2)cc1	-2	5	1	0	-2	2	.	.
COc1cc2c(cc1OC)-c1cc(Nc3ccccc3)nc(=O)n1CC2	-64	-87	-28	3	10	-66	.	.
O=C1NC[C@H](Cc2ccc(O)cc2)N(C[C@@H]2CCCN2C[C@H](Cc2ccccc2)N2C[C@H](Cc3ccccc3)N(CCc3ccccc3)C(=O)C2=O)C1=O	-2	-9	-1	1	6	-1	.	.
Cc1ccc(NC(=O)COC(=O)c2cc(Cl)ccc2[N+](=O)[O-])c(C)c1	-3	-15	-4	0	20*	0	2	-6
Cn1c(=O)c2cc(NC(=O)NCCc3ccccc3)ccc2n1Cc1cccc(C(F)(F)F)c1	i	i	-444	-22	2	-376	.	.
COc1cc(Nc2cc(C)n(-c3cc(OC)cc(OC)c3)c(=O)c2)cc(OC)c1	-44	-11	-4	0	2	-33	.	.
SMILES	PLC-beta3 inh	ADAM10 inh	ADAM17 inh	KLK7 zymogen act	HGIII-sPLA2 inh	PLCg1 inh	sPLA2 confirm	535nm interf	others
O=C(Nc1nc(-c2ccccn2)cs1)c1ccc(Br)s1	-8	-7	-3	0	38*	-8	27*	0
COc1cc(OC)c(C2C(C#N)=C(C)NC(C)=C2C#N)c(C(=O)O)c1	-112	-145	-81	1	24*	-79	1	-5
COc1ccc(NC(=O)c2ccc(NC(=O)C(C)C)cc2)c([N+](=O)[O-])c1	-3	2	-6	0	20*	0	-4	-5
Cc1cccc(NC(=O)CNC(=O)[C@H](CCc2ccccc2)NC(=O)[C@H]2O[C@@H](n3cnc4c(N)ncnc43)[C@H](O)[C@@H]2O)c1C	0	-10	1	1	7	2	.	.
NC(=O)C1CCN(c2nc(-c3ccc(Br)cc3)cs2)CC1	4	3	-4	-1	23*	2	14	0
Cc1c(Cl)c(C(=O)NNC(=S)Nc2ccccc2)nn1C	1	5	-4	0	29*	-2	46*	0	BODIPY interf DR=>122
CN(C)CCCNC(=O)C[C@@H]1CC[C@@H]2[C@H](COc3ccc(NC(=O)c4cccc(F)c4)cc3C(=O)N2C)O1	1	-3	-2	0	0	2	.	.
Cc1ccc(NC(=O)C2CCCO2)cc1[N+](=O)[O-] (configuration not stated)	-11	-7	-3	0	20*	4	1	-2
Cc1cccc(N2CCN(C(=O)CCN3C(=S)NC(C)(C)CC3C)CC2)c1C (configuration not stated)	4	7	5	0	28*	9	12	-14
COc1ccccc1NC(=O)NNC(=O)c1cc2ccccc2cc1O	-150	-7	-1	-5	27*	-92	20*	6
COC(=O)C1=CN(Cc2ccc(F)cc2)C=C(C(=O)OC)C1c1cc(OC)c(OC)c(OC)c1	-261	i	-230	-9	0	-178	.	.
